Compound activity deposited in PubChem by National Center for Advancing Translational Sciences (NCATS).
In the library only some 8.8% were active in any assay of this set; here they are far more common.
KB-3-1 cytotox – KB-3-1 parental cell cytotoxicity. KB-3-1 viability, CellTiter-Glo ATP luminescence, 72 h. Potency, µM (titrated, usually from 46.1 µM), usual class: cytotoxic. 1.4% of 400,000 active; note: potency is the fitted concentration of half-maximal effect; nearly all actives have a fitted effect of over 60% in size
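Luminescent ATP read-out (CellTiter-Glo) measures survival of drug-naive KB-3-1 cells after 72 h compound exposure at 37 °C. Titration series was screened from lowest to highest concentration, with DMSO vehicle plates as background controls.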
HT1080-NT tox – kills 2HG-producing HT-1080-NT fibrosarcoma cells | HT-1080-NT fibrosarcoma viability, CellTiter-Glo ATP luminescence, 48 h | Potency, µM (series often up to 46.1 µM), for the others: at the highest dose activity, negative = less viability, actives largely listed as cytotoxic | 1.6% of 360,000 active;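 note: NT is the 2HG producing partner of a matched IDH1 knockdown line; potency is the fitted concentration of half-maximal effect; 0% = DMSO-treated cells and -100% = media-only wells without cells; nearly all actives have a fitted effect of over 55% in size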
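Fibrosarcoma NT cells, 750 per well in 5% FBS RPMI, were exposed to compound for 48 hours. Viability: CellTiter-Glo luminescence.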
IL-1B inflam inh – inflammasome signaling inhibition, IL-1 beta readout | 4.7% of 360,000 active | activity change, % at 57.5 µM | THP-1 LPS/ATP IL-1B secretion, AlphaLISA, 16 h; hits give low values | AID 743279; in the data active = activity change below about -50%; inconclusive = mostly about -30% to -49%
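THP-1 cells pretreated 1 hr with compounds (up to 57.5 uM final), then stimulated with LPS (250 ng/mL final) plus ATP (1.25 mM final); secreted IL-1B measured by AlphaLISA after 16 hr, decreased signal indicating inhibition.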
KB-V1 cytotox – kills drug-selected multidrug resistant KB-V1 cells; Potency, µM (doses to about 46.1 µM), hits mostly cytotoxic; AID 1347076; 3.4% of 400,000 active; KB-V1 MDR cells viability, CellTiter-Glo, 72 h; note: potency is the fitted concentration of half-maximal effect; nearly all actives have a fitted effect of over 60% in size
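Drug-selected KB-V1 cells, grown in DMEM lacking phenol red with 10% FBS, receive compound titrations; after three days at 37 degrees C, surviving cell ATP is quantified by CellTiter-Glo luminescence and responses normalized and curve-fitted.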
HT1080 IDH1KD tx – toxicity to HT-1080 IDH1 knockdown cells (counter line) | HT-1080 IDH1 knockdown viability, ATP luminescence, 48 h | Potency, µM (doses to about 46.1 µM), for inactives: at the top dose activity, negative = toxicity, usual class: cytotoxic | 2% of 360,000 active | AID 686971;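 note: potency is the fitted concentration of half-maximal effect; 0% = DMSO wells and -100% = cell-free medium wells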
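Assay cells: HT-1080 with IDH1 knockdown, 750 per well, RPMI/5% FBS. Exposure: 48 h at 37 °C following 2 h pre-incubation. Read: CellTiter-Glo luminescence; fitted concentration-response, curve class assigned.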
* marks the source's active call; other numbers are inactive results; i = inactive; ? = inconclusive; / = no result given. Unless noted, calls come from the whole dose curve; as a rule, active = well fitted curve in the direction sought with a large enough effect; inconclusive = small, poorly fitted or top-dose-only effect, or another doubt; inactive = no such curve, though single readings can be large; an effect the other way counts as inactive or inconclusive. Unless noted, % is set by controls: 0 for no effect and ±100 for the full control effect.

SMILES	KB-3-1 cytotox	HT1080-NT tox	IL-1B inflam inh	KB-V1 cytotox	HT1080 IDH1KD tx
COc1c2c(cc3c1OCO3)CC[N+](C)=C2	i	17%	5	i	-3%
C[C@H](NC(=O)N1C[C@H]2C[C@@H](C1)c1cccc(=O)n1C2)C(=O)Nc1ccccc1F	?	-3%	-5	i	1%
COc1cc(/C=C/c2nc3ccccc3c(=O)n2-c2ccc(O)cc2)ccc1O	?	16µM*	-65*	?	18µM*
CC(N)Cc1c[nH]c2ccc(OCc3cccs3)cc12 (stereo not drawn)	i	-25%	-59*	?	?
C=C1C(=O)[C@@]23C[C@H]4[C@@H]5[C@@]6(C)CCC[C@@]57[C@@H]2[C@@H](O)[C@@H]1C[C@H]3[C@H]7N4C6	?	?	-108*	i	?
CCc1ccc(-c2nn(Cc3ccccc3)cc2C=O)cc1	i	?	-59*	i	-24%
O=C(NCCN1CCC2(CC1)C(=O)NCN2c1cccc(F)c1)c1ccc2ccccc2c1	?	15µM*	?	i	21µM*
O=C1NC(=O)N(Cc2ccccc2Cl)C(=O)/C1=C/c1cccs1	i	-5%	?	i	-12%
CC(N)Cc1c[nH]c2ccc(O)cc12 (stereo not drawn)	i	?	0	i	4%
COC(=O)C1=C(c2cc3ccccc3o2)C[C@@H]2CC[C@H]1N2C(=O)NCc1ccccc1	i	-10%	-5	i	-11%
O=C1C=C2C=C[C@H]3C[C@]2(O1)[C@@H]1CCCCN13	?	-2%	-21	?	1%
Cc1cc(OCC(=O)NCc2ccncc2)c2c3c(c(=O)oc2c1)CCCC3	i	12%	-1	?	11%
Cc1cc(OCC(=O)N2CCN(CCc3ccncc3)CC2)cc(C)c1Cl	i	/	/	i	/
CCCNC(=O)N1[C@H]2CC[C@@H]1C(C(=O)OC)=C(c1ccc(OC)c(OC)c1)C2	i	?	26	i	0%
O=S1(=O)N(Cc2ccccc2)CCCN1Cc1cccc(Cl)c1	i	/	/	i	/
Cc1ccc(OCC(=O)N2CCN(CCc3ccncc3)CC2)cc1C	i	/	/	i	/
CCOC(=O)C1(CCc2ccccc2)CCN(Cc2csc(C(C)=O)c2)CC1	i	?	-1	?	?
O=C(COc1ccc(Br)cc1)N1CCN(Cc2c[nH]c3ccccc23)CC1	i	-3%	?	18µM*	-7%
CSc1ccc(C(=O)C2CCCN(Cc3cc4ccccc4[nH]3)C2)cc1 (stereo not drawn)	i	23µM*	-100*	?	?
CCOC(=O)C1(CCc2ccccc2)CCN(Cc2cccc3cnccc23)CC1	?	?	-111*	?	?
Cc1ccc(OCC(=O)N2CCN(C3CCC(c4ccccc4)CC3)CC2)cc1 (stereo not drawn)	i	-16%	-8	?	-28%
C=C1C(=O)O[C@@H]2C[C@@H](C)[C@@H]3C=CC(=O)[C@@]3(C)[C@@H](OC(=O)CC(=O)O[C@H]3[C@@H]4C(=C)C(=O)O[C@@H]4C[C@@H](C)[C@@H]4C=CC(=O)[C@]43C)[C@H]12	i	?	0	i	0.23µM*
CC(C)CN1C(=S)SC(C)(C)C1n1oc(=O)n(-c2ccc(Cl)cc2)c1=O (stereo not drawn)	i	?	-26	?	?
ClCCN(CCCl)c1ccc(C=Nc2ccc(/C=C/c3ccncc3)cc2)cc1	i	/	/	i	/
C=C(C)C(Cc1c(OC)ccc(C(=O)/C=C/c2ccc(O)cc2)c1O)OO (stereo not drawn)	i	-3%	-70*	i	-6%
C/C(=N\N1CCN(C)CC1)c1c(O)[nH]c(=O)[nH]c1=O	i	9%	6	i	1%
COc1cc(C2c3cc(O)c(OC)cc3CC3C(=O)OCC32)ccc1O (stereo not drawn)	i	-2%	-1	i	2%
